Experimental data as given in the supplement of paper PMC10849652.
Of roughly 8,800 targets only a part is listed; those with a hit were picked by preference. About 0.5% of all pairs of compound and target were hits. Unmarked numbers belong to inactive results.

Tests used:
Experiment in all cases: log2 fold change, soluble protein after heating vs DMSO (PISA); higher = thermal stabilisation; K562 lysate, 10 uM; active = over 0.2 and 3.5 SD of the protein, either way, in both replicates (recomputed)
[1] = compound: Cc1sc2c(c1C)C(c1ccc(Cl)cc1)=N[C@@H](CC(=O)OC(C)(C)C)c1nnc(C)n1-2
How it was run: (§1)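 K562 pellets were dounce-homogenised in PBS pH 7.4 with 1 mM MgCl2, and the crude extract at 1 mg/mL protein was treated with 10 μM compound for 30 min. Aliquots were heated for 3 min across 48°C-58°C, pooled, and brought to 0.5% NP-40 at 4°C; soluble protein was the supernatant after 21,000xg for 90 min. Soluble protein was quantified by TMTpro 16plex LC-MS/MS with channel sums equalised, and reported as log2 fold change in thermal stability against DMSO controls, with values from duplicates.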

[2] = compound: c1ccc([C@@H]2C[C@H]2NC2CCNCC2)cc1
How it was run: as §1

[3] = compound: CC1=C2C(=CC=C1)N=C(N(C2=O)C3=CC=CC=C3C)CN4C=NC5=C(N=CN=C54)N
How it was run: as §1

[4] = compound: C1=CC=C(C=C1)[C@H](COC2=CC3=C(C=C2)NC(=O)N3)NC(=O)C4=CC=CN(C4=O)CC5=CC(=C(C=C5)F)F
How it was run: as §1

[5] = compound: CC1=C(SC2=C1C(=N[C@H](C3=NN=C(N32)C)CC(=O)N)C4=CC=C(C=C4)Cl)C
How it was run: as §1

Sequence of UniProt Q9UGU0 (Q9UGU0 whole entry, looked up): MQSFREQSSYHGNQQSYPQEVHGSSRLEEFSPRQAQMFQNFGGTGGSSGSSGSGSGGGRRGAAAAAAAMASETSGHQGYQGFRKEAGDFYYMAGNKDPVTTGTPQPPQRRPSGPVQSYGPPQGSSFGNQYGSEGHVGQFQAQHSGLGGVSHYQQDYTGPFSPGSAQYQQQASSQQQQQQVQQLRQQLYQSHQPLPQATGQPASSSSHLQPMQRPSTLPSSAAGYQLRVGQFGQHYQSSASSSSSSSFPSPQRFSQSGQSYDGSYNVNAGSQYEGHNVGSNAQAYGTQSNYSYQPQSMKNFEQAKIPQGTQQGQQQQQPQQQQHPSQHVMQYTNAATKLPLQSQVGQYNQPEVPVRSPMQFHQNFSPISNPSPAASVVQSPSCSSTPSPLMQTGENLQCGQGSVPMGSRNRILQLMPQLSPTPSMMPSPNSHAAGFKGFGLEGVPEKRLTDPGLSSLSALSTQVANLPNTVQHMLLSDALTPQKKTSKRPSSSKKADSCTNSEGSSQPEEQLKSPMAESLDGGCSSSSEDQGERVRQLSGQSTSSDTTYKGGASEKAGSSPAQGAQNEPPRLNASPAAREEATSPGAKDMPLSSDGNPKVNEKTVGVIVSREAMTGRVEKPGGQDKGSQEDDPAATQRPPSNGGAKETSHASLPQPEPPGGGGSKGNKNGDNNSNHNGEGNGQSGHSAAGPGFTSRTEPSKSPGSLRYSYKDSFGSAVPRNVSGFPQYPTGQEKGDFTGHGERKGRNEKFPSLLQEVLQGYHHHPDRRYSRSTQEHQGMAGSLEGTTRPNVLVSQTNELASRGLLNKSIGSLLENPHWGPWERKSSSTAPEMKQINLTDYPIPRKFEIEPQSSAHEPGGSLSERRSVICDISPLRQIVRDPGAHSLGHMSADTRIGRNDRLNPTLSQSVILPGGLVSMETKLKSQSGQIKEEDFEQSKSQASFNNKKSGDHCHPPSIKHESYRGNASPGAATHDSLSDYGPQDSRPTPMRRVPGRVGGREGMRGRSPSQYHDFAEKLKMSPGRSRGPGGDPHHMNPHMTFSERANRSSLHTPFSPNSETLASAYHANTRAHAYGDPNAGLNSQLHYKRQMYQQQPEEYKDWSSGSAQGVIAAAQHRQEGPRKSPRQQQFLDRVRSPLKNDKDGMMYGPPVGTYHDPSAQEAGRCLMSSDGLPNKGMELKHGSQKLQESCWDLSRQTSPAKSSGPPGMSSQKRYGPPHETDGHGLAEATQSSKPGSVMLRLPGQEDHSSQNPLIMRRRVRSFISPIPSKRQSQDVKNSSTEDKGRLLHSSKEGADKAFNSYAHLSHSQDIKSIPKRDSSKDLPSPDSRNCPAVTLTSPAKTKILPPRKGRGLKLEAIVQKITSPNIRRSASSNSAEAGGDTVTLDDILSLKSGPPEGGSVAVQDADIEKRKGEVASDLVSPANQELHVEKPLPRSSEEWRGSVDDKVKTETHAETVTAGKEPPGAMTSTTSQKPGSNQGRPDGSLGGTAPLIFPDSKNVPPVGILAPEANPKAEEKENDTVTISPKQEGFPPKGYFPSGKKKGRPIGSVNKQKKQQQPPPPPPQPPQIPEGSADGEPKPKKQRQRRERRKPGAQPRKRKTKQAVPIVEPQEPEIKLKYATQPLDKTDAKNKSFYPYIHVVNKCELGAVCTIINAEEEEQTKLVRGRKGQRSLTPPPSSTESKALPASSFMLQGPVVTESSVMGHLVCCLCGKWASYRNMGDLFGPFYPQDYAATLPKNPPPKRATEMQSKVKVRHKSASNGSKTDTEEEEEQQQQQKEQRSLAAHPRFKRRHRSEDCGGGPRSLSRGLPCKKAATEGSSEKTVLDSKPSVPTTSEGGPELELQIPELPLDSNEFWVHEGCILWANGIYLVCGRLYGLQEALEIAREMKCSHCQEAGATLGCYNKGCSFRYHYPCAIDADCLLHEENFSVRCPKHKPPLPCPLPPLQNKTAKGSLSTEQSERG
Sequence of UniProt Q8TD43 (Q8TD43 whole entry, looked up): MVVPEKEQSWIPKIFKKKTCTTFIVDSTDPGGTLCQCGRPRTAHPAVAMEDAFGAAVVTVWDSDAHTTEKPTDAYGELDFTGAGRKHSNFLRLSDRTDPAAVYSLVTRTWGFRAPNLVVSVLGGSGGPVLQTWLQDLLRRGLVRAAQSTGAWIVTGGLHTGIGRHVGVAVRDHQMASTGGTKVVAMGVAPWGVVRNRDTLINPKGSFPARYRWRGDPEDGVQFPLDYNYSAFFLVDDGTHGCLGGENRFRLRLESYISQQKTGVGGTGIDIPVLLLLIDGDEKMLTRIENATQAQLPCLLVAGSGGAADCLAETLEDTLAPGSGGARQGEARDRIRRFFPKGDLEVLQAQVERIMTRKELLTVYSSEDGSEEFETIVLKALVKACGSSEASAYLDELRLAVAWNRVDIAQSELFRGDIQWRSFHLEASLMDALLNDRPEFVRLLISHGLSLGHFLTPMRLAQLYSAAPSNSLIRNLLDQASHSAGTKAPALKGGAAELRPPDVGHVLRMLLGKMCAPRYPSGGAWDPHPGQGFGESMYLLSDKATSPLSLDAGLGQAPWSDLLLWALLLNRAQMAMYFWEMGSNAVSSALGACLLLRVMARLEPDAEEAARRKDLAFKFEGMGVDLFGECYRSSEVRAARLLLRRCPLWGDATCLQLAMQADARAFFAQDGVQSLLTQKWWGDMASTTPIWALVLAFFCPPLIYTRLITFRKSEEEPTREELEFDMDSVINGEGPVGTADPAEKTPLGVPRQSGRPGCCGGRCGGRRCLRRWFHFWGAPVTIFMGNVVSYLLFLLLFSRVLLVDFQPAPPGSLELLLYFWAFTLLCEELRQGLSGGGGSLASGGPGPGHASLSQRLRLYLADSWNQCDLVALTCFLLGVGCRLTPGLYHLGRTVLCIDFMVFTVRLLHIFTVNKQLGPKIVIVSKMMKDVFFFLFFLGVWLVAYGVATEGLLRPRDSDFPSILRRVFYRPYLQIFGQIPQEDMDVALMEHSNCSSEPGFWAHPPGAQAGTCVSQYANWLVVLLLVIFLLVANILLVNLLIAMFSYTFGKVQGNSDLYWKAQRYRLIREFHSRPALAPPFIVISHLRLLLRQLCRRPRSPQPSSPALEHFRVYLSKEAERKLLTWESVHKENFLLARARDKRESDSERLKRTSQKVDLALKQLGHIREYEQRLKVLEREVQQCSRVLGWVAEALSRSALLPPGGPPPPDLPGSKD
Sequence of UniProt P62328 (P62328 whole entry, looked up): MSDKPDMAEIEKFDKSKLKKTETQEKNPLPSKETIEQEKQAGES
Sequence of UniProt O95271 (O95271 whole entry, looked up): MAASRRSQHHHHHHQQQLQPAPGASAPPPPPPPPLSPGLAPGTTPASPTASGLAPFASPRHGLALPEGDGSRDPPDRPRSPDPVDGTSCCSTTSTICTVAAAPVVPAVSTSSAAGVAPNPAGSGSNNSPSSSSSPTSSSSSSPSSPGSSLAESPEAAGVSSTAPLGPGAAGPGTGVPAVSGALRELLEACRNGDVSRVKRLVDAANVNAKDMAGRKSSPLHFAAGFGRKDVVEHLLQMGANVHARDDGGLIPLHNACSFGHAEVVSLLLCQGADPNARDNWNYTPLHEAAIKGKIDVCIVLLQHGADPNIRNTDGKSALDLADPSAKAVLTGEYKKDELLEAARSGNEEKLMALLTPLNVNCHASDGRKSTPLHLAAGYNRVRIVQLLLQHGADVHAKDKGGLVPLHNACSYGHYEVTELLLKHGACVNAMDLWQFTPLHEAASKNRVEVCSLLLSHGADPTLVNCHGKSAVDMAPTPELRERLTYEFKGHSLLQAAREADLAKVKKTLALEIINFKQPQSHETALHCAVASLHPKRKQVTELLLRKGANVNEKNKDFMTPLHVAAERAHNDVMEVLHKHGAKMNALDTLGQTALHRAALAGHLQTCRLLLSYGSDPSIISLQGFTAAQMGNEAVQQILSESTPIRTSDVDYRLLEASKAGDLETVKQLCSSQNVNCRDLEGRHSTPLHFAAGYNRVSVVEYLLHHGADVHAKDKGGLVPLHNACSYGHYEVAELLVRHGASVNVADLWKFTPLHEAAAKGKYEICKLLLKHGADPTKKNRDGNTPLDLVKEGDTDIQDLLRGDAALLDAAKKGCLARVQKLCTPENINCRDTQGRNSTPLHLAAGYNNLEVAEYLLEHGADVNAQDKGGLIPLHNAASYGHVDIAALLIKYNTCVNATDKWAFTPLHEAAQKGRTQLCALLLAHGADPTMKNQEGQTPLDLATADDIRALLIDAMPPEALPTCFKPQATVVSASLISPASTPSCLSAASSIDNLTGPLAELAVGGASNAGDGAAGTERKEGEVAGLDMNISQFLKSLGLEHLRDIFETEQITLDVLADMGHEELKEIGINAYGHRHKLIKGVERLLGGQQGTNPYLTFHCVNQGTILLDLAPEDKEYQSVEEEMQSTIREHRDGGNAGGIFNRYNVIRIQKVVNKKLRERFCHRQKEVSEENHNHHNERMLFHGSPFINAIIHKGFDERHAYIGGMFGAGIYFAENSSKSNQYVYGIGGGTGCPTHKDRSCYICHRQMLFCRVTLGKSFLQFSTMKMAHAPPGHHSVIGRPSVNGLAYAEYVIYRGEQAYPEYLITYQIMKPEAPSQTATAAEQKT
Sequence of UniProt Q9NRX6 (Q9NRX6 whole entry, looked up): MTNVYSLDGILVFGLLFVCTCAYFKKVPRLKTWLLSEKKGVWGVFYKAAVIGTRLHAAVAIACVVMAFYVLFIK
Sequence of UniProt P06753 (P06753 whole entry, looked up): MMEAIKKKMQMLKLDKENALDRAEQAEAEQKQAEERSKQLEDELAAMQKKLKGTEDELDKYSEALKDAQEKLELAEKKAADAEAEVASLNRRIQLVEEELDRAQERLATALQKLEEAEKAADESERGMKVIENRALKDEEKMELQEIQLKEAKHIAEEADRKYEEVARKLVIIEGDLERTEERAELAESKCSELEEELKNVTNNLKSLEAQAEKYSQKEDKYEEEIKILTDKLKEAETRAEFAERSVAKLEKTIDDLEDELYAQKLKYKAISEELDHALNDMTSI

| Target | log2 fold change [1] | log2 fold change [2] | log2 fold change [3] | log2 fold change [4] | log2 fold change [5] |
| --- | --- | --- | --- | --- | --- |
| TCF4 (UniProt P15884) | 0.047 | 0.091 |  |  |  |
| UBN1 (UniProt Q9NPG3) | -0.164 | 0.085 | 0.03 |  |  |
| TMEM161B (UniProt Q8NDZ6) |  | -0.025 | -0.076 | -0.07 | -0.052 |
| TPD52L2 isoform 3 (UniProt O43399) |  | 0.098 |  | -0.058 | 0.135 |
| TNKS (UniProt O95271) | 0.039 | -0.035 | 0.023 |  |  |
| UBIAD1 (UniProt Q9Y5Z9) | -0.048 | 0.025 | -0.025 |  |  |
| TENM4 (UniProt Q6N022) |  | 0.137 |  | -0.057 | 0.174 |
| TASP1 (UniProt Q9H6P5) | 0.059 |  |  | 0.027 | 0.205 |
| TFPI (UniProt P10646) |  | 0.269 | -0.16 | 0.053 | -0.116 |
| TMSB4X (UniProt P62328) |  | 0.176 |  | -0.935 (active) | 0.434 |
| TJP1 (UniProt H0Y3R8) |  | 0.031 |  |  |  |
| TUBB4A (UniProt P04350) | 0.044 | 0.044 |  | 0.015 | -0.03 |
| TLE3 (UniProt H0YL70) | -0.343 |  |  |  |  |
| TFPI isoform 2 (UniProt P10646) |  |  | 0.048 |  |  |
| TSPAN3 (UniProt O60637) | 0.006 | 0.16 | 0.174 |  |  |
| TMEM132A isoform 2 (UniProt Q24JP5) |  | -0.066 |  |  |  |
| TRAF7 (UniProt Q6Q0C0) | -0.005 | 0.238 | 0.007 |  |  |
| TFPT (UniProt P0C1Z6) | -0.052 |  |  | -0.176 | -0.078 |
| TCF20 (UniProt Q9UGU0) | -0.263 | -0.059 |  | 0.022 | -0.063 |

| Target | log2 fold change [1] | log2 fold change [2] | log2 fold change [3] | log2 fold change [4] | log2 fold change [5] |
| --- | --- | --- | --- | --- | --- |
| UCP2 (UniProt P55851) |  |  | -0.003 |  |  |
| TLK2 isoform 3 (UniProt Q86UE8) |  | 0.097 |  |  |  |
| U2AF1L5 (UniProt P0DN76) | 0.002 | -0.499 |  |  |  |
| TEDC1 (UniProt Q86SX3) | 0.058 |  |  |  |  |
| TMC1 (UniProt Q8TDI8) |  |  | 0.038 |  |  |
| TMEM167B (UniProt Q9NRX6) |  | -0.187 | 0.036 | 0.021 | -0.032 |
| UBR4 isoform 4 (UniProt Q5T4S7) | -0.284 |  | -0.023 |  |  |
| UBAP2L (UniProt F8W726) |  |  | -0.018 |  |  |
| TMEM154 (UniProt Q6P9G4) | -0.073 |  |  |  |  |
| TLE3 isoform 5 (UniProt Q04726) | -0.069 | 0.199 |  | -0.061 | -0.454 (active) |
| TCF3 (UniProt X6REB3) |  | -0.25 | -0.031 |  |  |
| TEC (UniProt P42680) |  |  | 0.114 |  |  |
| TPM3 isoform 3 (UniProt P06753) | -0.041 | -0.266 | -0.048 |  |  |
| TGFBR1 isoform 2 (UniProt P36897) | -0.004 |  |  |  |  |
| TUBB6 (UniProt K7ES63) |  | -0.085 | -0.028 | -0.115 | 0.02 |
| TRPM4 (UniProt Q8TD43) | -0.042 | -0.354 |  | -0.074 | 0.114 |
| TUBA4A (UniProt C9JQ00) |  | 0.056 |  | -0.111 | -0.225 |
| TM2D3 (UniProt Q9BRN9) |  | -0.513 |  | 0.023 | -0.003 |
| TNFAIP3 (UniProt P21580) | 0.033 | 0.06 |  | 0.052 | 0.05 |
